Test results published in PubChem BioAssay (Tox21).
Records with an inconclusive call do not appear. Active and inactive are the calls of the source. Unless noted, calls follow the shape of the full dose curve.

Columns and labels:
[1] = Nuclear factor erythroid 2-related factor 2/antioxidant responsive element (Nrf2/ARE) small molecule agonists: qHTS cell viability counter screen in human keratinocytes (AID 1919968; active = well fitted curve in the direction sought with a large enough effect in the repeat runs; an effect the other way counts as inactive or inconclusive; also: nearly all actives have a fitted effect of over 55% in size)
Outline: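 Measured as CellTiter-Fluor fluorescence, this readout tracks cytotoxicity in the same wells as the ARE-luciferase screen. HaCaT reporter cells (1,500/well) received compounds after a 5 h pre-incubation and were exposed for 23 h.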

[2] = biological target: Gonadotropin-releasing hormone receptor (Homo sapiens) (UniProt P30968); assay: Human gonadotropin-releasing hormone receptor (GnRHR) small molecule agonists, calcium flux assay in GnRHR-HEK293 cells (AID 1920063); also: nearly all actives have a fitted effect of over 35% in size
Sequence of Gonadotropin-releasing hormone receptor (Homo sapiens) (P30968 whole entry, looked up): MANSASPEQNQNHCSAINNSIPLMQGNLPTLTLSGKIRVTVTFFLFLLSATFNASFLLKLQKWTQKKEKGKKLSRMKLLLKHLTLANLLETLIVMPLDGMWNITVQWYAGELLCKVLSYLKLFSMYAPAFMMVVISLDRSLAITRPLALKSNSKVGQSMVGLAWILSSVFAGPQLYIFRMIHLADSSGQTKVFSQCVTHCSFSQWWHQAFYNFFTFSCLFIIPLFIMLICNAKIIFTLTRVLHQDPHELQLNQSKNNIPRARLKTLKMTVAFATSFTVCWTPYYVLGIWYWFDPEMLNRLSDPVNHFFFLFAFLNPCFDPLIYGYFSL
Outline: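 Fluorescence kinetics (480 nm excitation, 540 nm emission; 3 min, 1 s steps) report calcium mobilisation in human GnRHR-HEK293 cells in agonist mode. Dye incubation: 1 h, 37 C.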

[3] = biological target: KiSS-1 receptor (Homo sapiens) (UniProt Q969F8); assay: Human kisspeptin (KISS1R) small molecule agonists, calcium flux assay in KISS1R-HEK293 cells (AID 1920064; active = well fitted curve in the direction sought with a large enough effect in the repeat runs; an effect the other way counts as inactive or inconclusive)
Sequence of KiSS-1 receptor (Homo sapiens) (Q969F8 whole entry, looked up): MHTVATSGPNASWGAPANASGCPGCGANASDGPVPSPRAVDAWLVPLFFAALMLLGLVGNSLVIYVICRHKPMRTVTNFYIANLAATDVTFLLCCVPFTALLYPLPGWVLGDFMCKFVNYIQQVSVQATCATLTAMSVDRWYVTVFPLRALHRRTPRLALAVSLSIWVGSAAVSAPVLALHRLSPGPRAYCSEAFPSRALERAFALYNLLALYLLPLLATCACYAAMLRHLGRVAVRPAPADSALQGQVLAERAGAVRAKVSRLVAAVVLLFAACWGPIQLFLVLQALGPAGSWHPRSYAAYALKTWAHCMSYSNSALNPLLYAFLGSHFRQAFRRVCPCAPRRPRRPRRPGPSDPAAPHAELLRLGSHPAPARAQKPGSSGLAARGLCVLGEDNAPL
Outline: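 Measures KISS1R agonism through calcium-sensitive dye fluorescence in stably transfected HEK293 cells, read for 3 min after pin-tool compound delivery; 15-point titrations in triplicate.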

[4] = G protein-coupled receptor (GPCR) small molecule agonists, calcium flux assay: HEK293 wild type cell line counter screen (AID 1920065)
Outline: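 Readout: fluorescence at 480 nm excitation/540 nm emission, sampled at 1 s intervals for 3 min. Cells had been cultured 18 h, then dye-loaded 1 h at 37 C before compound or ATP addition.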

[5] = p53 small molecule agonists, cell-based qHTS assay with human liver microsomes (AID 1963577);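 also: p53 response element beta-lactamase reporter cells with liver microsomes plus NADPH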
Outline: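 Metabolically competent format: test substances, human liver microsomes and NADPH (both 0.5 mg/mL final) incubated with p53RE-bla cells 16 h at 37 C. Beta-lactamase reporter signal then quantified by fluorescence.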

[6] = p53 small molecule agonists, cell-based qHTS assay with rat liver microsomes (AID 1963578)
Outline: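 Each plate received p53RE-bla cells, then compound, then rat liver microsomes and NADPH (both 0.5 mg/mL final). Plates were held 16 h at 37 C, and beta-lactamase activity was detected with LiveBLAzer over 2 h.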

[7] = p53 small molecule agonists, cell-based qHTS assay with human liver microsomes: qHTS cell viability counter screen (AID 1963579); also: nearly all actives have a fitted effect of over 45% in size
Outline: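 Tox21 library compounds, delivered from DMSO stocks, were tested on p53RE-bla cells together with 0.5 mg/mL human liver microsomes and 0.5 mg/mL NADPH (final) over 16 h at 37 C; CellTiter-Glo luminescence served as the cytotoxicity measure.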

[8] = p53 small molecule agonists, cell-based qHTS assay with rat liver microsomes: qHTS cell viability counter screen (AID 1963580); also: nearly all actives have a fitted effect of over 45% in size
Outline: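 p53RE-bla HCT-116 cells (4,000/well) rested 5 h at 37 C, then given Tox21 compounds in DMSO with rat liver microsomes (0.5 mg/mL final) plus NADPH (0.5 mg/mL final) for 16 h at 37 C. Viability read by CellTiter-Glo luminescence after 30 min at room temperature.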

[9] = p53 small molecule agonists, cell-based qHTS assay: qHTS cell viability counter screen (AID 1963581); also: nearly all actives have a fitted effect of over 45% in size
Outline: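 In the same plates used for the p53 bla reporter, HCT-116 cells given compounds for 16 h at 37 C received CellTiter-Glo; luminescence was recorded 30 min later at room temperature.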

[10] = p53 small molecule agonists, cell-based qHTS assay (AID 1963582; active = well fitted activation curve with a large enough effect in the signal ratio in the repeat runs, not every such curve was filed as active; the % refers to the signal ratio)
Outline: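 Compounds are pin-transferred in DMSO onto p53RE-bla cells and incubated 16 h at 37 C. The B/G FRET beta-lactamase substrate is then applied for 2 h at RT and fluorescence recorded.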

[11] = biological target: 5-hydroxytryptamine receptor 2A (Homo sapiens) (UniProt P28223); assay: 5-hydroxytryptamine receptor 2A (HTR2A) small molecule antagonists, cell-based qHTS assay (AID 1963586); also: nearly all actives have a fitted effect of over 45% in size
Sequence of 5-hydroxytryptamine receptor 2A (Homo sapiens) (P28223 whole entry, looked up): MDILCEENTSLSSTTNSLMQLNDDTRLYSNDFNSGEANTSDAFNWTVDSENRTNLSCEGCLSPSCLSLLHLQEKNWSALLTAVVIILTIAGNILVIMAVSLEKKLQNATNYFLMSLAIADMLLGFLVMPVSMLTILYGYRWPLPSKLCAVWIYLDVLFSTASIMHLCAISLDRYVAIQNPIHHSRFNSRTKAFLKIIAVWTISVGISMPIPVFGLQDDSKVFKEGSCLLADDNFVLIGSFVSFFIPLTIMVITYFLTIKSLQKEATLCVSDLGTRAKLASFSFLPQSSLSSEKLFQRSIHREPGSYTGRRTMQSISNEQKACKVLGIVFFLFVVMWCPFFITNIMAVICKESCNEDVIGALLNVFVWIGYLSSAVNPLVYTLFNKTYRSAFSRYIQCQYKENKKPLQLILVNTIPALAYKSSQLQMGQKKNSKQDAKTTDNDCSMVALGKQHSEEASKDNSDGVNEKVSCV
Outline: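 Antagonist-mode intracellular calcium assay: DOI (4 nM) added after 5 min compound pre-incubation at room temperature to dye-loaded HTR2A-CHO cells. Fluorescence followed for 3 min, sampled every second.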

[12] = biological target: 5-hydroxytryptamine receptor 2A (Homo sapiens) (UniProt P28223); assay: 5-hydroxytryptamine receptor 2A (HTR2A) small molecule agonists, cell-based qHTS assay (AID 1963587); also: nearly all actives have a fitted effect of over 30% in size
Outline: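 HTR2A-CHO cells, plated 18 h at 37 C/5% CO2, dye-loaded 1 h at 37 C; compounds in DMSO added by pin tool (agonist mode). Intracellular calcium flux read as kinetic fluorescence on FDSS over 2 min at 1 s intervals.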

[13] = biological target: Muscarinic acetylcholine receptor M1 (Homo sapiens) (UniProt P11229); assay: Cholinergic receptor muscarinic 1 (CHRM1) small molecule antagonists, cell-based qHTS assay (AID 1963588); also: nearly all actives have a fitted effect of over 40% in size
Sequence of Muscarinic acetylcholine receptor M1 (Homo sapiens) (P11229 whole entry, looked up): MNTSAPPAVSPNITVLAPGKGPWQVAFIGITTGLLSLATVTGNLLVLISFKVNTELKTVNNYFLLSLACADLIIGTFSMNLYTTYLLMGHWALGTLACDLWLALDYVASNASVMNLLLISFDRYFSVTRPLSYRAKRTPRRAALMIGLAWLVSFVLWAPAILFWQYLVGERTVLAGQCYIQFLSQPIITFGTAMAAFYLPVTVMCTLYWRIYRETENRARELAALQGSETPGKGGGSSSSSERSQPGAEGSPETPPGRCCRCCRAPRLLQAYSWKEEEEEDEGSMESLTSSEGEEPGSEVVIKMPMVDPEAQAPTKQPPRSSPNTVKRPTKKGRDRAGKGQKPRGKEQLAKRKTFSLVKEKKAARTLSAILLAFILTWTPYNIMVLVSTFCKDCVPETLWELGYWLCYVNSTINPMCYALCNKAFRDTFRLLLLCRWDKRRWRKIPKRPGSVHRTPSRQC
Outline: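 CHRM1-CHO calcium-flux assay, antagonist mode. Cells were seeded 18 h, dye-loaded 1 h at 37 C and given compound for 5 min at RT, then acetylcholine was added at 50nM. FDSS fluorescence was read 3 min; 15 concentrations, three runs.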

[14] = cAMP Responsive Elements (CRE) small molecule agonists, cell-based qHTS assay (AID 1963590)
Outline: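 Cell line: CRE-bla HEK 293T; medium DMEM/10% dialyzed FBS/0.1 mM NEAA/1 mM pyruvate/25 mM HEPES; 3 h compound exposure; beta-lactamase FRET readout after 2 h substrate loading at RT.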

[15] = biological target: Beta-2 adrenergic receptor (Homo sapiens) (UniProt P07550); assay: Adrenergic beta2 receptor (ADRB2) small molecule antagonists, cell-based qHTS assay (AID 1963592); also: series mostly up to about 92 µM; nearly all actives have a fitted effect of over 50% in size
Sequence of Beta-2 adrenergic receptor (Homo sapiens) (P07550 whole entry, looked up): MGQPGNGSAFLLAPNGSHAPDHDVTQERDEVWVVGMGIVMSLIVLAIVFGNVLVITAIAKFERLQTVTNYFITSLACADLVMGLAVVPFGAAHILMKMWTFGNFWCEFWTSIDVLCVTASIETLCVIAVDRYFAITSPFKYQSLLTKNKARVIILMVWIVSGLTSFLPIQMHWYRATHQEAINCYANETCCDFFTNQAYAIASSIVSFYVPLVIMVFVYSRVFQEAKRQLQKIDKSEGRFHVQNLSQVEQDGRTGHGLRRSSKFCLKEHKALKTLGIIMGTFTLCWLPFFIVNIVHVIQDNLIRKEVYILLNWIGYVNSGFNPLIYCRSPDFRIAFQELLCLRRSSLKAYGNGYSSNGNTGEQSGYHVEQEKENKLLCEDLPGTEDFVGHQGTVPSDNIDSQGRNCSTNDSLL
Outline: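 Cells (CHO, stable ADRB2 overexpression) incubated 18-20hr at 37C; compounds added from DMSO; agonist mix (1nM isoproterenol, 100uM IBMX, 25uM Ro-20-1724) added; 0.5hr RT; d2-cAMP and anti-cAMP-cryptate added; 1hr RT; 665/615 nm read.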

[16] = biological target: D(2) dopamine receptor (Homo sapiens) (UniProt P14416); assay: Dopamine D2 receptor (DRD2) small molecule agonists, cell-based qHTS assay (AID 1963594); also: nearly all actives have a fitted effect of over 35% in size
Sequence of D(2) dopamine receptor (Homo sapiens) (P14416 whole entry, looked up): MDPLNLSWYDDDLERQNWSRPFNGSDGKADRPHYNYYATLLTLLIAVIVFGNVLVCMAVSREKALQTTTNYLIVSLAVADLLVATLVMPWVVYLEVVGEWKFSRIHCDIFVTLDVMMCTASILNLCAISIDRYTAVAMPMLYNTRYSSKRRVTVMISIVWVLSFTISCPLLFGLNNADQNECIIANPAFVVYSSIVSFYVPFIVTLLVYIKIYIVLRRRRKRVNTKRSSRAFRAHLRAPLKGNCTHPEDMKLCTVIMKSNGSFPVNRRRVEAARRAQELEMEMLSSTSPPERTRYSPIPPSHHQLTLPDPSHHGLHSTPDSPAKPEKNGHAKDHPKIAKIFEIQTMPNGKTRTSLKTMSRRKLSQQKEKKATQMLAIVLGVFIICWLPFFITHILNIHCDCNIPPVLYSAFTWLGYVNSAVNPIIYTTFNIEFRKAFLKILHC
Outline: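 HEK293 cells stably expressing DRD2 were cultured 24 h at 37 C, then given Ro20-1724 (0.1 mM final) and compounds for 10 min at room temperature. NKH477 (200nM) was then added for 30 min. cAMP was read by HTRF.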

[17] = biological target: D(2) dopamine receptor (Homo sapiens) (UniProt P14416); assay: Dopamine D2 receptor (DRD2) small molecule antagonists, cell-based qHTS assay (AID 1963595; active = well fitted inhibition curve with a large enough effect in the signal ratio in the repeat runs, with a control signal flat; the % refers to the signal ratio)
Outline: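 Human DRD2 antagonist qHTS measuring cAMP by HTRF. The cells are exposed to compound for 10 min, then to NKH477 (200 nM) and quinpirole (12 nM) for 30 min at RT, with Ro20-1724 (0.1 mM) present throughout.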

[18] = cAMP Responsive Elements (CRE) small molecule antagonists, cell-based qHTS assay (AID 1963591; active = well fitted inhibition curve with a large enough effect in the signal ratio in the repeat runs, not every such curve was filed as active; the % refers to the signal ratio)
Outline: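 Inhibition of NKH477-driven (0.25 uM final) CRE-beta-lactamase signal in HEK293T cells, 3 h compound exposure at 37 °C, detected by FRET substrate fluorescence.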

[19] = biological target: Muscarinic acetylcholine receptor M1 (Homo sapiens) (UniProt P11229); assay: Cholinergic receptor muscarinic 1 (CHRM1) small molecule agonists, cell-based qHTS assay (AID 1963589); also: nearly all actives have a fitted effect of over 35% in size
Outline: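 Each compound was tested at 15 concentrations across three independent runs on dye-loaded CHO cells stably expressing human CHRM1, reading intracellular calcium fluorescence kinetically at 1 sec intervals.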

[20] = biological target: Beta-2 adrenergic receptor (Homo sapiens) (UniProt P07550); assay: Adrenergic beta2 receptor (ADRB2) small molecule agonists, cell-based qHTS assay (AID 1963593);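 also: CHO cells stably overexpressing human ADRB2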
Outline: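 CHO cells stably over-expressing ADRB2 were plated overnight at 37C, then dosed with compounds plus a stimulation mix containing 100uM IBMX and 25uM Ro-20-1724 for 0.5hr at room temperature. cAMP was measured by HTRF competition, 1hr.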

Measured: Potency

O=C1CCCC(=O)O1
not listed: [18] | [19] | [20]
inactive: all other assays above

Oc1ccccc1-c1nnco1
not listed: [19] | [20]
inactive: all other assays above

CCCC(=O)OC
not listed: [12] | [20]
inactive: all other assays above

CSc1c(Cl)c(Cl)c(Cl)c(Cl)c1Cl
not listed: [13]
inactive: all other assays above

COc1cccc(N)c1
not listed: [18] | [20]
inactive: all other assays above

CCc1cccc(N(C)C(N)=Nc2cccc3ccccc23)c1
not listed: [11] | [12] | [18]
inactive: all other assays above

O=C(O)COc1nn(Cc2ccccc2)c2ccccc12
not listed: [14] | [17] | [18]
inactive: all other assays above
